In the library only some 11% were active in any assay of this set; here they are far more common.
USP17 inh: human USP17-like deubiquitinase inhibition | purified USP17, Ub-rhodamine cleavage fluorescence, 3 h | inhibition, % at 50 µM | 47,000 tested, 6.5% active
USP30 block: blocks human USP30 ubiquitin-rhodamine cleavage; Q70CQ3; purified USP30, Ub-rhodamine cleavage fluorescence; inhibition, % at 25 µM; 47,000 tested, 5.3% active; AID 1645860
OTUD3 inh: blocks human OTUD3 ubiquitin-rhodamine cleavage; purified OTUD3, Ub-rhodamine fluorescence, 2 h; inhibition, % at 25 µM; 47,000 tested, 0.7% active
Target sequence (Q5T2D3 whole entry, looked up): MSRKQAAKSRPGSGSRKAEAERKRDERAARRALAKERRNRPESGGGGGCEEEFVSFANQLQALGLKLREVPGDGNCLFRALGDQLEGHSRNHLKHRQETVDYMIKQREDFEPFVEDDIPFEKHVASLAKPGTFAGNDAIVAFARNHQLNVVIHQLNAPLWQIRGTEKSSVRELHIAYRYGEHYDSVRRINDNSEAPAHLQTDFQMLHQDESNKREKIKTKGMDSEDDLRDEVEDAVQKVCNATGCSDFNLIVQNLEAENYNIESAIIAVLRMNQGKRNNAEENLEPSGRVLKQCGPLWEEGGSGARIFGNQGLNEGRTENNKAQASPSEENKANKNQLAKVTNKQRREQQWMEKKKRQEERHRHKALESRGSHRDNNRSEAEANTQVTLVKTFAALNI
USP28 block: inhibitors of human USP28 deubiquitinase; purified USP28, Ub-rhodamine cleavage fluorescence, 30 min; inhibition, % at 25 µM; Q96RU2; AID 1645857; 47,000 tested, 3% active
Active calls of the source: *; i = inactive; nt = no result shown. No stated cut-off is given here; in the data, active means inhibition above about 30%; inactive means the rest.

SMILES | USP17 inh | USP30 block | OTUD3 inh | USP28 block
Cc1cc(C(=O)N2CCOCC2)c(C)n1-c1ccc(O)cc1 | 86* | 17 | 28 | 9
COc1cc(NC(=O)Cn2c(=O)n(CC3CCC(C(=O)NC4CCCC4)CC3)c(=O)c3ccccc32)cc(OC)c1 (centres undefined) | 61* | 44* | 43* | 28
CN1C(=O)[C@H]2CN(Cc3cccnc3)C[C@H]2C12CCN(C(=O)c1cccnc1)CC2 | -2 | 7 | 9 | 4
CN1CCN(Cc2cccnc2)C(=O)C12CCN(c1ncccn1)CC2 | -77 | -112 | -22 | -44
C=C(NC(=O)C(=C)NC(=O)c1csc(-c2ccc3c(n2)-c2csc(n2)-c2csc(n2)C(C(C)C2CO2)NC(=O)C(Cc2ccc(O)cc2)NC(=O)c2csc(n2)C(C(O)c2ccccc2)NC(=O)c2nc(sc2C)C(CC(N)=O)NC(=O)c2csc-3n2)n1)C(=O)O (centres undefined) | 68* | 24 | 1 | 22
Cc1ccc(NC(=O)Cn2c(-n3nc(C)cc3C)nc3c(c2=O)CCCC3)c(C)c1 | 59* | 31* | 13 | 8
CN(C(=O)COc1ccc(-n2cnnn2)cc1)C(c1ccccc1)c1ccccc1 | 13 | 36* | 0 | 18
O=C(NC1CC1)C1c2ccccc2C(=O)N(c2ccccc2)C12CCCCC2 (centres undefined) | 3 | 5 | 4 | -1
O=C1NC(=O)/C(=C/c2ccc(OC(=O)c3ccc(Cl)cc3Cl)cc2)N1 | 38* | 62* | 21 | 31*
CSc1ncccc1C(=O)OCc1ccccc1 | 1 | -3 | 2 | 49*
O=C(Nc1ccc(O)cc1)c1cccn2c(-c3ccccc3F)nnc12 | -6 | 25 | 0 | 37*
O=C(Cn1cc(C(=O)c2ccc(F)cc2)c(=O)c2ccccc21)Nc1ccc2c(c1)OCO2 | 12 | 42* | 16 | 12
CC(C)c1noc(-c2ccc(OCC(=O)N3CCN(c4ccccc4F)CC3)cc2)n1 | 4 | 0 | 1 | -2
O=C(O)Cc1ccc(NC(=O)C2Cc3ccccc3C(=O)O2)cc1 (centres undefined) | -6 | 2 | 3 | 3
O=C(CCc1nnc2n(Cc3ccccc3)c(=O)c3ccccc3n12)N1CCC(Cc2ccccc2)CC1 | 14 | 38* | 11 | 22
O=C(CSc1nnc(Cn2cnc3ccccc32)o1)Nc1ccc([N+](=O)[O-])cc1 | 63* | 25 | 11 | 12
Cc1ccc(S(=O)(=O)N2CC(C)C(=O)Nc3ccccc32)cc1 (centres undefined) | -6 | -8 | -6 | -1
Cc1ccc(NC(=O)Cc2nnc3c(-c4nc(C5CC5)no4)cccn23)cc1 | 52* | 36* | 18 | 29
CNc1ccc(-c2noc([C@@H]3CCCN3C3CCN(C(C)=O)CC3)n2)cn1 | -16 | -4 | -8 | -7
Cc1cccc(NC(=O)c2nc(N3CCOCC3)c3cnn(C)c3n2)c1 | 44* | 42* | 9 | 19
Cc1ccccc1NC(=O)c1cc(S(=O)(=O)N2CCCCCC2)ccc1Cl | nt | 63* | 27 | 24
COc1ccc(NC(=O)NCCN2CCN(c3ccc(Cl)cc3)CC2)cc1 | 3 | 15 | 3 | 14
Cc1ccccc1C(=O)Nc1ccc(Cc2ccc(NC(=O)c3ccccc3C)c(O)c2)cc1O | 55* | -158 | -11 | 15
Cc1ccc(S(=O)(=O)N2CCC3(CC2)NC(=O)c2ccccc2N3)cc1C | 58* | 5 | -1 | 0
CCn1cc2c(n1)c(=O)n(Cc1ccccc1)c(=O)n2CC(=O)Nc1ccc(C)cc1C | 36* | 33* | 9 | 16
SMILES | USP17 inh | USP30 block | OTUD3 inh | USP28 block
CN(Cc1ccccc1F)C(=O)c1ccc(-c2ccccc2F)o1 | nt | 0 | 6 | 18
CN1C[C@@H]2C[C@H](NS(=O)(=O)c3ccc4ncsc4c3)CN2Cc2ccccc21 | -16 | -74 | -6 | -11
CCCCN(C)c1ncnc2c1oc1nc3c(cc12)COC(C)(C)C3 | -11 | -11 | -9 | -10
Cc1ccccc1NC(=O)Cc1nnc2c(-c3nc(C4CC4)no3)cccn12 | -5 | -6 | 15 | -3
O=C(NCc1ccccc1)C1CCN(C2=NS(=O)(=O)c3ccccc32)CC1 | 14 | nt | 10 | nt
O=C(O)[C@H](Cc1ccccc1)NC(=O)C1(c2ccccc2)CCN(C(=O)[C@@H]2Cc3ccccc3CN2)CC1 | 11 | 14 | 17 | 5
Fc1ccc(Cc2nc(-c3ccc4nncn4c3)no2)cc1 | 1 | -1 | -1 | 58*
COc1ccc(CNC(=O)c2ccc(-c3csc(C)n3)cc2)cc1 | 8 | 6 | -2 | 4
Cc1ccc(CNC(=O)CN2C(=O)c3ccccc3C2c2c(-c3ccccc3)[nH]c3ccccc23)o1 (centres undefined) | 37* | -15 | 2 | 4
O=C(C1CCCN(c2nccn3nc(-c4cccc(Cl)c4)cc23)C1)N1CCOCC1 (centres undefined) | -69 | -264 | -73 | -66
Cc1cc(C)cc(NC(=O)Cc2csc(NC(=O)Nc3cccc(Cl)c3)n2)c1 | 12 | 32* | 17 | 24
Cc1cc(C(=O)N2CCN(c3ccccc3F)CC2)nc2ccnn12 | -1 | 1 | -8 | -8
